In PubChem BioAssay AID2284066 (EPA ToxCast):
Active and inactive are the calls of the source. How the source made its calls: active means hit-call score of the fitted dose curve at least 0.9, where 1 is the maximum; inactive means score below 0.9.

Molecular target: Tyrosine-protein kinase Fyn (Homo sapiens) (UniProt P06241)
Test: ERF_FR_ENZ_hFYN: Eurofins (ERF) Enzymatic Radiometric [Km ATP] KinaseProfiler LeadHunter Assay for human Fyn Tyrosine Kinase
Procedure: ERF_FR_ENZ_hFYN is a biochemical, single-readout assay that uses extracted gene-proteins in a cell-free assay. Measurements were taken 1 hour after chemical dosing in a 96-well plate. See Fyn Human TK Kinase Enzymatic HTRF Assay [Km ATP], Cerep.ERF_FR_ENZ_hFYN is an assay component calculated from the ERF_FR_ENZ_hFYN assay. It is designed to measure enzyme activity using a type of enzyme reporter as detected by fluorescence intensity with HTRF technology.Data from the assay component ERF_FR_ENZ_hFYN was analyzed at the assay endpoint, ERF_FR_ENZ_hFYN, in the positive analysis fitting direction relative to DMSO as the negative control and baseline of activity. Using a type of enzyme reporter, loss-of-signal activity can be used to understand changes in enzymatic activity as they relate to gene FYN. To generalize the intended target to other relatable targets, this assay endpoint is annotated to the kinase intended target family, where the subfamily is non-receptor tyrosine […].
Fyn (h) is incubated with 50 mM Tris pH 7.5, 0.1 mM EGTA, 0.1 mM Na3VO4, 250 uM […] (Cdc2 peptide), 10 mM MgAcetate and [gamma-33P]-ATP (specific activity and concentration as required). The reaction is initiated by the addition of the Mg/ATP mix. After incubation for 40 minutes at room temperature, the reaction is stopped by the addition of phosphoric acid to a concentration of 0.5%. […]

Chain of Tyrosine-protein kinase Fyn (Homo sapiens) (P06241 whole entry, looked up): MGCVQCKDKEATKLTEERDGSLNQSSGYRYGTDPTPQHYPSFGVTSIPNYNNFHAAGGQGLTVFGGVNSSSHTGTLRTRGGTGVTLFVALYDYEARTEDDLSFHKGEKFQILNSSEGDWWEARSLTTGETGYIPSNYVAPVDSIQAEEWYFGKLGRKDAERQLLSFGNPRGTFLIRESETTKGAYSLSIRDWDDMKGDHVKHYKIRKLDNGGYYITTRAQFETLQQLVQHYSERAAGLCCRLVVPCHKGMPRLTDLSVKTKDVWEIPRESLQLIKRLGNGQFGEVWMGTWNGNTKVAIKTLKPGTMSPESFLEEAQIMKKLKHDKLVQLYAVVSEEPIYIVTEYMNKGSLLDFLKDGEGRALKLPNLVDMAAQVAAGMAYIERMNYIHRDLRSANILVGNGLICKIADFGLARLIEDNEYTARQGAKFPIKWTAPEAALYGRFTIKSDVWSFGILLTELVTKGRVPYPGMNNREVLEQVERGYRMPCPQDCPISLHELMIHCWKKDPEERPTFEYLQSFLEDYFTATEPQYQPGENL

Row | SMILES | AC50
1 | O=C(/C=C/c1ccc(O)cc1)CC(=O)/C=C/c1ccc(O)cc1 | 992 nM (active)
